Inconclusive results are not listed. The source made the active and inactive calls. Unless noted, calls follow the shape of the full dose curve.
What was measured:
[1] = Cell Viability - BJ (AID 421); details: BJ fibroblast viability, qHTS;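 also: potency is read from the fitted curve at half-maximal effect; cells exposed to compound for 40 hours at 37 °C before readout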
In short: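 Normal human BJ foreskin fibroblasts, 1500/well in complete medium, treated 40 hr at 37 °C. Cellular ATP by CellTiter-Glo luminescence; normalized to DMSO and 100 uM tamoxifen, AC50 from Hill fit.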

[2] = Cell Viability - Jurkat (AID 426;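 active = dose-dependent loss of cell ATP signal giving a full or clear fitted curve, ranked by lower potency value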; also: potency is read from the fitted curve at half-maximal effect); details: qHTS
In short: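 Jurkat (Clone E6-1) cells, 5000/well in complete medium, exposed to compounds for 40 hr at 37C; intracellular ATP measured by CellTiter-Glo luminescence after 20 min at room temperature. AC50 from Hill fits.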

[3] = Cell Viability - Hek293 (AID 427;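 active = compounds whose dose-response curve shows a full or clear partial loss of cell viability, called from curve shape rather than a numeric limit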;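 also: potency is read from the fitted curve at half-maximal effect; cells exposed to compound for 40 hours at 37 °C before reading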); details: qHTS
In short: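 HEK293 cells in complete medium were exposed to compound for 40 hr at 37 °C, then cellular ATP was read by CellTiter-Glo luminescence. Data were normalized to DMSO (basal) and 100 uM tamoxifen (100% inhibition), and AC50 came from Hill fits.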

[4] = Cell Viability - HepG2 (AID 433); details: qHTS;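 also: potency is read from the fitted curve at half-maximal effect; potency for ATP loss meaning cytotoxicity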
In short: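 In this qHTS format, a 40 h, 37 °C compound incubation of HepG2 cells in complete medium precedes a 20 min CellTiter-Glo step at room temperature. Tamoxifen and doxorubicin serve as positive controls; Hill-equation fits yield AC50.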

[5] = Cell Viability - MRC5 (AID 434); details: MRC5 lung fibroblast viability, qHTS;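 also: potency is read from the fitted curve at half-maximal effect; potency reflects cytotoxicity seen as loss of intracellular ATP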
In short: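 MRC5 normal human lung fibroblasts (1500/well) were treated with compounds for 40 hr at 37 °C in complete medium, and viable cells were measured as intracellular ATP by CellTiter-Glo luminescence. AC50 came from Hill fits, normalized to DMSO and 100 uM tamoxifen.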

[6] = Cell Viability - SK-N-SH (AID 435); details: SK-N-SH neuroblastoma cell viability qHTS;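 also: potency is read from the fitted curve at half-maximal effect; compound exposure lasted 40 h at 37 °C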
In short: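 Human neuroblastoma line, 40 h exposure at 37 °C, ATP quantified via luciferase luminescence; DMSO and 100 uM tamoxifen define 0 and 100% inhibition for AC50 fitting.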

[7] = target: Mitogen-activated protein kinase 10 (Mus musculus) (UniProt Q61831); assay: JNK3 AlphaScreen Assay (AID 530; active = well fitted curve in either direction with a large enough effect, not every such curve was filed as active;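 also: kinase came from lysate of stimulated human HepG2 cells; signal reports phosphorylation of biotinylated GST-cJun 1-79 at Ser73 with 10 µM ATP; % is scaled to controls: 0 for no effect and ±100 for the full control effect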); details: JNK3 lysate, c-Jun phosphorylation; series mostly up to 57.1 µM
In short: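 Inhibitors reduce antibody binding to phosphorylated biotin-cJun, lowering AlphaScreen luminescence. Lysates from HepG2 cells pre-activated by IL-1beta plus TNF-alpha supplied JNK3; compounds were titrated.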

[8] = Cell Viability - N2a (AID 540; active = well fitted curve in the direction sought with a large enough effect; an effect the other way counts as inactive or inconclusive;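 also: plate controls were DMSO alone for no effect and tamoxifen control for full effect; nearly all actives have a fitted effect of over 45% in size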); details: N2a mouse neuroblastoma cell viability; activity change, negative = cytotoxicity: at 92.2 µM (top of the series)
In short: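 Mouse neuroblastoma N2a cells, 1500/well, exposed to compounds 40 h at 37 °C in complete medium. Viability measured as cellular ATP by CellTiter-Glo luminescence; AC50 from Hill fits of concentration-response.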

[9] = Cell Viability - NIH 3T3 (AID 541; active = well fitted curve in the direction sought with a large enough effect; an effect the other way counts as inactive or inconclusive;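 also: plate controls were DMSO alone for no effect and tamoxifen positive control for full effect; nearly all actives have a fitted effect of over 25% in size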); details: NIH 3T3 cell viability, qHTS; activity change, negative = cytotoxicity: at 92.2 µM (top of the series)
In short: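 Mouse NIH 3T3 fibroblasts, 1000 cells/well, rested 5 hr at 37 °C, then exposed to compound for 40 hr at 37 °C in complete medium. Viability read as intracellular ATP by CellTiter-Glo luminescence; AC50 from Hill-equation fits of concentration-response data.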

[10] = Cell Viability - HUV-EC-C (AID 542; active = well fitted curve in the direction sought with a large enough effect; an effect the other way counts as inactive or inconclusive; also: % is scaled to controls: 0 for no effect and ±100 for the full control effect; nearly all actives have a fitted effect of over 35% in size); details: HUV-EC-C endothelial cell viability, qHTS; series mostly up to 92.2 µM
In short: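 HUV-EC-C human vascular endothelial cells, 1000/well, exposed to compound for 40 hr at 37 °C in complete medium. Intracellular ATP was read by CellTiter-Glo luminescence. AC50 came from Hill-equation fits of concentration-response data.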

FC(F)(F)c1ccccc1Cl
inactive: Potency [1] > 92 µM | Potency [2] > 92 µM | Potency [3] > 92 µM | Potency [4] > 92 µM | Potency [5] > 92 µM | Potency [6] > 92 µM | outcome [7] | activity change, negative = cytotoxicity [8] -3.42% | Potency [9] | Potency [10]

NC(=O)/N=N/C(N)=O
inactive: Potency [1] > 92 µM | Potency [2] > 92 µM | Potency [3] > 92 µM | Potency [4] > 92 µM | Potency [5] > 92 µM | Potency [6] > 92 µM | outcome [7] | activity change, negative = cytotoxicity [8] 10.3% | Potency [9] | Potency [10]

Cc1ccccc1C(=O)O
inactive: Potency [1] > 92 µM | Potency [2] > 92 µM | Potency [3] > 92 µM | Potency [4] > 92 µM | Potency [5] > 92 µM | Potency [6] > 92 µM | outcome [7] | activity change, negative = cytotoxicity [8] -16.3% | Potency [9] | Potency [10]

CC(=O)CCc1ccccc1
inactive: Potency [1] > 92 µM | Potency [2] > 92 µM | Potency [3] > 92 µM | Potency [4] > 92 µM | Potency [5] > 92 µM | Potency [6] > 92 µM | outcome [7] | activity change, negative = cytotoxicity [8] -2.11% | Potency [9] | Potency [10]

CCCOCC(C)O (stereo not given)
inactive: Potency [1] > 92 µM | Potency [2] > 92 µM | Potency [3] > 92 µM | Potency [4] > 92 µM | Potency [5] > 92 µM | Potency [6] > 92 µM | outcome [7] | activity change, negative = cytotoxicity [8] -5.54% | Potency [9] | Potency [10]

O=C(O[C@@H](C(=O)O)[C@@H](OC(=O)c1ccccc1)C(=O)O)c1ccccc1
inactive: Potency [1] > 92 µM | Potency [2] > 92 µM | Potency [3] > 92 µM | Potency [4] > 92 µM | Potency [5] > 92 µM | Potency [6] > 92 µM | outcome [7] | activity change, negative = cytotoxicity [8] 4.68% | Potency [9] | Potency [10]

CCCCC=O
inactive: Potency [1] > 92 µM | Potency [2] > 92 µM | Potency [3] > 92 µM | Potency [4] > 92 µM | Potency [5] > 92 µM | Potency [6] > 92 µM | outcome [7] | activity change, negative = cytotoxicity [8] 4.71% | Potency [9] | Potency [10]

COC(=O)CC#N
inactive: Potency [1] > 92 µM | Potency [2] > 92 µM | Potency [3] > 92 µM | Potency [4] > 92 µM | Potency [5] > 92 µM | Potency [6] > 92 µM | outcome [7] | activity change, negative = cytotoxicity [8] -15.8% | Potency [9] | Potency [10]

Cc1ccc(C)c([N+](=O)[O-])c1
inactive: Potency [1] > 92 µM | Potency [2] > 92 µM | Potency [3] > 92 µM | Potency [4] > 92 µM | Potency [5] > 92 µM | Potency [6] > 92 µM | outcome [7] | activity change, negative = cytotoxicity [8] 2.29% | Potency [9] | Potency [10]

C=CCOC(=O)CCCCCCCC
inactive: Potency [1] > 92 µM | Potency [2] > 92 µM | Potency [3] > 92 µM | Potency [4] > 92 µM | Potency [5] > 92 µM | Potency [6] > 92 µM | outcome [7] | activity change, negative = cytotoxicity [8] 9.38% | Potency [9] | Potency [10]

CC/C=C/C#N
inactive: Potency [1] > 92 µM | Potency [2] > 92 µM | Potency [3] > 92 µM | Potency [4] > 92 µM | Potency [5] > 92 µM | Potency [6] > 92 µM | outcome [7] | activity change, negative = cytotoxicity [8] -7.86% | Potency [9] | Potency [10]

O=Cc1cccc(Br)c1
inactive: Potency [1] > 92 µM | Potency [2] > 92 µM | Potency [3] > 92 µM | Potency [4] > 92 µM | Potency [5] > 92 µM | Potency [6] > 92 µM | outcome [7] | activity change, negative = cytotoxicity [8] 0.0642% | Potency [9] | Potency [10]

Cc1cscn1
inactive: Potency [1] > 92 µM | Potency [2] > 92 µM | Potency [3] > 92 µM | Potency [4] > 92 µM | Potency [5] > 92 µM | Potency [6] > 92 µM | outcome [7] | activity change, negative = cytotoxicity [8] 6.1% | Potency [9] | Potency [10]

Nc1nc2ccccc2[nH]1
inactive: Potency [1] > 92 µM | Potency [2] > 92 µM | Potency [3] > 92 µM | Potency [4] > 92 µM | Potency [5] > 92 µM | Potency [6] > 92 µM | outcome [7] | activity change, negative = cytotoxicity [8] -3.92% | Potency [9] | Potency [10]

Cc1ccc(C(=O)O)cc1
inactive: Potency [1] > 92 µM | Potency [2] > 92 µM | Potency [3] > 92 µM | Potency [4] > 92 µM | Potency [5] > 92 µM | Potency [6] > 92 µM | outcome [7] | activity change, negative = cytotoxicity [8] 3.7% | Potency [9] | Potency [10]

[O-]/[N+](=N\O)c1ccccc1
inactive: Potency [1] > 92 µM | Potency [2] > 92 µM | Potency [3] > 92 µM | Potency [4] > 92 µM | Potency [5] > 92 µM | Potency [6] > 92 µM | outcome [7] | activity change, negative = cytotoxicity [8] 0.0649% | Potency [9] | Potency [10]
